Measured values reported in the supplement of paper PMC8728848.
Many of the other results were omitted from the sample, so the strongest signals are more common in it than they were.

What was measured:
Test in all cases: glycan array binding signal (z-score within array); higher = stronger binding
Conditions in all cases: glycan notation: IUPAC condensed, linker removed
[1] = biological target: Fuc(a1-2)Gal(b1-4)[Fuc(a1-3)]GlcNAc(b1-3)[Neu5Ac(a2-6)Gal(b1-4)GlcNAc(b1-6)]Gal(b1-4)Glc
Method in brief: (§1)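 Arrays were curated from the Consortium for Functional Glycomics database, 3228 in total, and kept only where the protein sequence was available. Binding is expressed as a within-array Z-score. This score was averaged across arrays of the same protein sequence at different concentrations or buffers and across linkers, and negative values can be read as non-binding.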

Fuc(a1-2)[Gal(a1-3)]Gal = biological target: Fuc(a1-2)[Gal(a1-3)]Gal
Method in brief: as §1

[2] = biological target: Fuc(a1-2)[GalNAc(a1-3)]Gal(b1-4)GlcNAc(b1-2)Man(a1-3)[Fuc(a1-2)[GalNAc(a1-3)]Gal(b1-4)GlcNAc(b1-2)Man(a1-6)]Man(b1-4)GlcNAc(b1-4)[Fuc(a1-6)]GlcNAc
Method in brief: as §1

[3] = biological target: Fuc(a1-2)[GalNAc(a1-3)]Gal(b1-4)GlcNAc(b1-3)Gal(b1-4)GlcNAc(b1-3)Gal(b1-4)GlcNAc
Method in brief: as §1

[4] = biological target: Fuc(a1-2)[GalNAc(a1-3)]Gal(b1-4)[Fuc(a1-3)]GlcNAc(b1-3)GalNAc
Method in brief: as §1

Fuc(b1-3)GlcNAc = biological target: Fuc(b1-3)GlcNAc
Method in brief: as §1

[5] = biological target: Gal(a1-3)Gal(b1-4)GlcNAc(b1-3)GalNAc
Method in brief: as §1

Gal(a1-6)Glc = biological target: Gal(a1-6)Glc
Method in brief: as §1

[6] = biological target: Gal(b1-3)GlcNAc(b1-2)[Gal(b1-3)GlcNAc(b1-6)]Man(a1-6)[Gal(b1-3)GlcNAc(b1-2)Man(a1-3)]Man(b1-4)GlcNAc(b1-4)GlcNAc
Method in brief: as §1

[7] = biological target: Gal(b1-3)GlcNAc(b1-3)Gal(b1-3)GlcNAc
Method in brief: as §1

[8] = biological target: Gal(b1-3)[Fuc(a1-4)]GlcNAc
Method in brief: as §1

[9] = biological target: Gal(b1-3)[Fuc(a1-4)]GlcNAc(b1-3)Gal(b1-3)[Fuc(a1-4)]GlcNAc
Method in brief: as §1

[10] = biological target: Gal(b1-3)[GlcNAc(b1-6)]GalNAc
Method in brief: as §1

Gal(b1-4)GlcNAc = biological target: Gal(b1-4)GlcNAc
Method in brief: as §1

[11] = biological target: Gal(b1-4)GlcNAc(b1-2)Man(a1-3)Man(b1-4)GlcNAc(b1-4)GlcNAc
Method in brief: as §1

[12] = biological target: Gal(b1-4)GlcNAc(b1-2)[Gal(b1-4)GlcNAc(b1-6)]Man(a1-6)[GlcNAc(b1-4)][Gal(b1-4)GlcNAc(b1-2)Man(a1-3)]Man(b1-4)GlcNAc(b1-4)GlcNAc
Method in brief: as §1

[13] = biological target: Gal(b1-4)GlcNAc(b1-3)[Fuc(a1-3)GlcNAc(b1-6)]Gal(b1-4)Glc
Method in brief: as §1

[14] = biological target: Gal(b1-4)GlcNAc(b1-3)[GlcNAc(b1-6)]Gal(b1-4)GlcNAc
Method in brief: as §1

Gal3S6S(b1-4)GlcNAc = biological target: Gal3S6S(b1-4)GlcNAc
Method in brief: as §1

Gal4S(b1-4)GlcNAc = biological target: Gal4S(b1-4)GlcNAc
Method in brief: as §1

Gal4S6S(b1-4)GlcNAc = biological target: Gal4S6S(b1-4)GlcNAc
Method in brief: as §1

Gal6S(b1-3)GlcNAc6S = biological target: Gal6S(b1-3)GlcNAc6S
Method in brief: as §1

[15] = biological target: GalNAc(a1-3)GalNAc(a1-3)Gal(a1-4)Gal(b1-4)GlcNAc
Method in brief: as §1

[16] = biological target: GalNAc(b1-3)Gal(a1-6)Gal(b1-4)Glc
Method in brief: as §1

[17] = biological target: GalNAc(b1-4)GlcNAc(b1-2)Man(a1-3)[GalNAc(b1-4)GlcNAc(b1-2)Man(a1-6)]Man(b1-4)GlcNAc(b1-4)GlcNAc
Method in brief: as §1

GalNAc6S(b1-4)GlcNAc = biological target: GalNAc6S(b1-4)GlcNAc
Method in brief: as §1

[18] = biological target: Glc(a1-4)Glc(a1-4)Glc(a1-4)Glc
Method in brief: as §1

[19] = biological target: GlcNAc(a1-3)Gal(b1-4)GlcNAc
Method in brief: as §1

[20] = biological target: GlcNAc(a1-4)Gal(b1-3)GlcNAc
Method in brief: as §1

[21] = biological target: GlcNAc(a1-4)Gal(b1-4)GlcNAc
Method in brief: as §1

[22] = biological target: Fuc(a1-2)Gal(b1-4)[Fuc(a1-3)]GlcNAc(b1-3)Gal(b1-4)[Fuc(a1-3)]GlcNAc
Method in brief: as §1

[23] = biological target: Fuc(a1-2)[GalNAc(a1-3)]Gal(b1-4)Glc
Method in brief: as §1

[24] = biological target: Fuc(a1-3)[Gal(b1-4)]GlcNAc
Method in brief: as §1

Gal(a1-3)Gal = biological target: Gal(a1-3)Gal
Method in brief: as §1

[25] = biological target: Gal(b1-3)[Neu5Ac(a2-6)]GalNAc
Method in brief: as §1

[26] = biological target: Gal(b1-3)[Neu5Ac(a2-6)]GlcNAc(b1-6)Gal(b1-4)Glc
Method in brief: as §1

[27] = biological target: Gal(b1-4)GlcNAc(b1-3)Gal(b1-4)GlcNAc
Method in brief: as §1

Gal3S6S(b1-4)GlcNAc6S = biological target: Gal3S6S(b1-4)GlcNAc6S
Method in brief: as §1

[28] = biological target: GalNAc(b1-3)Gal(a1-4)Gal(b1-4)GlcNAc
Method in brief: as §1

GalNAc(b1-4)GlcNAc = biological target: GalNAc(b1-4)GlcNAc
Method in brief: as §1

Glc(b1-6)Glc = biological target: Glc(b1-6)Glc
Method in brief: as §1

GlcA(b1-3)Gal = biological target: GlcA(b1-3)Gal
Method in brief: as §1

GlcA(b1-6)Gal = biological target: GlcA(b1-6)Gal
Method in brief: as §1

GlcNAc(b1-3)Gal = biological target: GlcNAc(b1-3)Gal
Method in brief: as §1

[29] = biological target: GlcNAc(b1-3)Gal(b1-4)GlcNAc(b1-3)Gal(b1-4)GlcNAc
Method in brief: as §1

Kdn(a2-3)Gal(b1-4)GlcNAc = biological target: Kdn(a2-3)Gal(b1-4)GlcNAc
Method in brief: as §1

Man(b1-4)GlcNAc = biological target: Man(b1-4)GlcNAc
Method in brief: as §1

[30] = biological target: Neu5Ac(a2-3)Gal(b1-3)[Fuc(a1-4)]GlcNAc
Method in brief: as §1

[31] = biological target: Neu5Ac(a2-3)Gal(b1-4)GlcNAc(b1-3)Gal(b1-4)GlcNAc(b1-3)Gal(b1-4)GlcNAc
Method in brief: as §1

[32] = biological target: Neu5Ac(a2-3)[GalNAc(b1-4)]Gal(b1-4)GlcNAc
Method in brief: as §1

Neu5Ac(a2-8)Neu5Ac = biological target: Neu5Ac(a2-8)Neu5Ac
Method in brief: as §1

[33] = biological target: Neu5Gc(a2-3)Gal(b1-3)[Fuc(a1-4)]GlcNAc
Method in brief: as §1

[34] = biological target: Neu5Gc(a2-3)Gal(b1-4)GlcNAc
Method in brief: as §1

[35] = biological target: Neu5Gc(a2-6)Gal(b1-4)GlcNAc
Method in brief: as §1

B1: Clrb (Mus musculus) (protein)
chain: ITGATKTEQIPVNKTYAACPQNWIGVENKCFYFSEYPSNWTFAQAFCMAQEAQLARFDNQDELNFLMRYKANFDSWIGLHRESSEHPWKWTDNTEYNNTIPIRGEERFAYLNNNGISSTRIYSLRMWICSKLNSYSLHCQTPFFPSGTKHHHHHHHHG
- glycan array binding signal (z-score) [1]: -0.359
- glycan array binding signal (z-score) (Fuc(a1-2)[Gal(a1-3)]Gal): -0.293
- glycan array binding signal (z-score) [2]: -0.417
- glycan array binding signal (z-score) [3]: -0.215
- glycan array binding signal (z-score) [4]: -0.299
- glycan array binding signal (z-score) (Fuc(b1-3)GlcNAc): -0.294
- glycan array binding signal (z-score) [5]: -0.505
- glycan array binding signal (z-score) (Gal(a1-6)Glc): -0.176
- glycan array binding signal (z-score) [6]: -0.249
- glycan array binding signal (z-score) [7]: -0.431
- glycan array binding signal (z-score) [8]: -0.303
- glycan array binding signal (z-score) [9]: -0.404
- glycan array binding signal (z-score) [10]: -0.186
- glycan array binding signal (z-score) (Gal(b1-4)GlcNAc): -0.146
- glycan array binding signal (z-score) [11]: -0.355
- glycan array binding signal (z-score) [12]: -0.157
- glycan array binding signal (z-score) [13]: -0.386
- glycan array binding signal (z-score) [14]: 5.13
- glycan array binding signal (z-score) (Gal3S6S(b1-4)GlcNAc): -0.099
- glycan array binding signal (z-score) (Gal4S(b1-4)GlcNAc): -0.31
- glycan array binding signal (z-score) (Gal4S6S(b1-4)GlcNAc): -0.101
- glycan array binding signal (z-score) (Gal6S(b1-3)GlcNAc6S): -0.357
- glycan array binding signal (z-score) [15]: -0.541
- glycan array binding signal (z-score) [16]: -0.023
- glycan array binding signal (z-score) [17]: 4.64
- glycan array binding signal (z-score) (GalNAc6S(b1-4)GlcNAc): 4.38
- glycan array binding signal (z-score) [18]: -0.498
- glycan array binding signal (z-score) [19]: 5.77
- glycan array binding signal (z-score) [20]: 3.81
- glycan array binding signal (z-score) [21]: 4.2

B2: AICL (Homo sapiens), Q92478 (protein)
chain: MMTKHKKCFIIVGVLITTNIITLIVKLTRDSQSLCPYDWIGFQNKCYYFSKEEGDWNSSKYNCSTQHADLTIIDNIEEMNFLRRYKCSSDHWIGLKMAKNRTGQWVDGATFTKSFGMRGSEGCAYLSDDGAATARCYTERKWICRKRIH
- glycan array binding signal (z-score) [22]: -0.049
- glycan array binding signal (z-score) (Fuc(a1-2)[Gal(a1-3)]Gal): -0.508
- glycan array binding signal (z-score) [23]: -0.265
- glycan array binding signal (z-score) [24]: -0.169
- glycan array binding signal (z-score) (Fuc(b1-3)GlcNAc): -0.469
- glycan array binding signal (z-score) (Gal(a1-3)Gal): -0.224
- glycan array binding signal (z-score) [25]: -0.085
- glycan array binding signal (z-score) [26]: -0.359
- glycan array binding signal (z-score) [27]: -0.439
- glycan array binding signal (z-score) (Gal3S6S(b1-4)GlcNAc6S): 5.26
- glycan array binding signal (z-score) [28]: -0.363
- glycan array binding signal (z-score) (GalNAc(b1-4)GlcNAc): -0.322
- glycan array binding signal (z-score) (Glc(b1-6)Glc): -0.395
- glycan array binding signal (z-score) (GlcA(b1-3)Gal): 5.65
- glycan array binding signal (z-score) (GlcA(b1-6)Gal): 4.6
- glycan array binding signal (z-score) (GlcNAc(b1-3)Gal): -0.329
- glycan array binding signal (z-score) [29]: -0.374
- glycan array binding signal (z-score) (Kdn(a2-3)Gal(b1-4)GlcNAc): 2.06
- glycan array binding signal (z-score) (Man(b1-4)GlcNAc): -0.401
- glycan array binding signal (z-score) [30]: -0.312
- glycan array binding signal (z-score) [31]: -0.415
- glycan array binding signal (z-score) [32]: -0.3
- glycan array binding signal (z-score) (Neu5Ac(a2-8)Neu5Ac): 0.384
- glycan array binding signal (z-score) [33]: -0.323
- glycan array binding signal (z-score) [34]: 0.329
- glycan array binding signal (z-score) [35]: -0.267
